Reference: PubChem BioAssay AID488890 (Southern Research Specialized Biocontainment Screening …, 2010)
Among all 320,000 compounds or so, about 1,300 (0.41%) were called active. Another 3% or so got no clear call; they are omitted. How the calls were made is not given here. A selection follows. Entries with a potency or affinity are not part of this list.

Assay: growth inhibition of non-replicating M. tuberculosis (AID 488890);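 further: plate controls were DMSO cells for no effect and high antibiotic wells for full effect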
Conditions: Mycobacterium tuberculosis non-replicating, at 25 µM, stronger effect = higher value

SMILES | inhibition [%]
COCCCn1nnnc1SCC(=O)N1c2ccccc2CC1C (configuration not stated) | 0.95
CC(=O)Nc1ccc2c(c1)C(=O)N(C1CCCCC1)C2=O | -7.24
CCOc1ccc(OCCC(=O)OCC(=O)N2CCN(S(=O)(=O)c3ccc(Cl)cc3)CC2)cc1 | 40.6
Cc1ccc(NC(=O)C(C)SCc2nc3sc(C)c(C)c3c(=O)[nH]2)nc1 (configuration not stated) | -7.05
C[C@H](NC(=O)[C@@H]1Cc2ccccc2CN1C(=O)OC(C)(C)C)C(=O)NCC1CCCO1 (some centres not stated) | 6.8
CC(=O)Nc1nc2ccccc2n1CCN(C)C | 14.6
Nc1nc2ccccc2n1CCOc1ccc(F)cc1 | 11
Nc1nc2ccccc2n1CCOc1ccc(Cl)cc1 | 79
O=C(O)c1ccc(NCc2nc3ccccc3n2CCOc2ccccc2Cl)cc1 | 30.7
O=C(CCc1nnc(CCCCc2ccccc2)o1)NCCC1CCCCO1 (configuration not stated) | 15.1
CCCNC(=O)N1CCN(S(=O)(=O)c2ccc3c(c2)OCCO3)CC1 | 1.44
CCCNC(=O)NC(=O)CN1CCCC1c1ccc2c(c1)OCCO2 (configuration not stated) | -16.2
CCOC(=O)c1c(CC(C)C)csc1/N=C/C1C(=O)CC(C)(C)CC1=O | -10.2
OCC1(Cc2ccc(F)cc2)CCCN(CCCC(F)(F)F)C1 (configuration not stated) | -19.8
Cc1ccc(S(=O)(=O)N2[C@@H](c3ccc4c(c3)OCO4)C(C(=O)O)=C[C@H]2C(C)(C)C)cc1 | 41.7
CC1Cc2ccccc2N1C(=O)COC(=O)c1cc(Br)ccc1O (configuration not stated) | 62.7
O=C(CCC(=O)N1CCN(c2ccccn2)CC1)c1cccs1 | -4.25
O=C(CCC(=O)c1cccs1)c1cccs1 | 68.8
Cc1ccc(NC(=O)N2CCCCCC2)c(C)c1 | -16.7

SMILES | inhibition [%]
Cc1cccc(-c2c3c(=O)n(C)c(=O)n(C)c3cn2-c2ccc(O)cc2)c1 | -12.8
CC(C)NC(=O)c1cc(-n2cnnc2)ccc1Cl | 2.78
CCOC(=O)C1=C(c2ccccc2)NC(=O)NC1c1ccc(OCC#N)c(OC)c1 (configuration not stated) | -4.72
CCOC(=O)C1=C(c2ccccc2)Nc2ncnn2C1c1ccc(C(=O)O)cc1 (configuration not stated) | 1.92
CCOC(=O)C1=C(c2ccccc2)NC(=O)NC1c1ccc(OC)c(OC)c1 (configuration not stated) | 2.41
COC(=O)c1ccc(CNC(=O)c2ccc(COc3ccccc3)cc2)cc1 | 10.8
Cc1cc(C(=O)Nc2cc(C)on2)on1 | 6.65
C=C[C@]1(C)C=C2CC[C@H]3[C@@](C)(CCC[C@@]3(C)C(=O)O)[C@@H]2CC1 | 43.7
C=C/C(C)=C/CC1C(=C)CCC2C(C)(C(=O)O)CCCC12C (configuration not stated) | 0.01
O=C(O)C1CCN(S(=O)(=O)c2ccc(N3CCOCC3)c([N+](=O)[O-])c2)CC1 | -8.22
Cc1ccc(N(C(=O)CNC(=O)c2ccco2)C(C(=O)NCC2CCCO2)c2ccccc2)cc1C (configuration not stated) | 16
CCNC(=O)C(C)Sc1ccc(Cl)cc1 (configuration not stated) | 25.6
COc1ccc(-c2nnn(CC(=O)N(C3CCCCC3)C(C)C(=O)NC3CCCC3)n2)cc1OC (configuration not stated) | 34.8
COc1ccc(-c2nnn(CC(=O)NC(=O)NC3CCCCC3)n2)cc1OC | 2.95
CCCCCn1c(=O)c(C(=O)Nc2ccccc2C)c(O)c2ccccc21 | -22.9
CCCCCn1c(=O)c(C(=O)Nc2cccc(C)n2)c(O)c2ccccc21 | -21.5
CCOC(=O)Cc1csc(NC(=O)c2c(O)c3c(n(CC(C)C)c2=O)CCCC3)n1 | 44.2
CC(C)CCn1c(=O)c(C(=O)Nc2ccccc2S(N)(=O)=O)c(O)c2ccccc21 | 17.2
Cc1ccc(S(=O)(=O)N(C)C)cc1NC(=O)c1c(-c2c(F)cccc2Cl)noc1C | -9.18

SMILES | inhibition [%]
CCOc1ccccc1C(=O)Nc1nccs1 | 5.93
CCOc1cccc2cc(C(=O)Nc3cc(C)on3)c(=O)oc12 | 75.1
O=C(Nc1nccs1)c1cc(Cl)ccc1[N+](=O)[O-] | 12.9
O=C(Nc1nccs1)c1ccc(Cl)cc1[N+](=O)[O-] | 0.86
Nc1nnc(-c2ccccc2F)s1 | 1
O=C(/C=C/c1ccc(Cl)cc1)Nc1ccccc1N1CCOCC1 | -7.86
O=c1[nH]c(=O)n(Cc2ccco2)c(O)c1/C=N/N1CCCCC1 | 1.03
COCCN=C1NN=C(c2ccc(C)c([N+](=O)[O-])c2)CS1 | -8.83
N/C(=N\OC(=O)CC1CCCCC1)c1cccnc1 | 73
N/C(=N\OC(=O)CCC1CCCC1)c1ccncc1 | 60.9
Cc1ccc(OCCN2CCN(c3nc(NCc4ccco4)c4ccccc4n3)CC2)cc1 | 62.8
OCCN1CCN(c2nc(NCc3ccco3)c3ccccc3n2)CC1 | 9.79
CCN(c1ccccc1)S(=O)(=O)c1ccc(NC(=O)c2nc(S(C)(=O)=O)ncc2Cl)cc1 | 37.2
CN(c1ccccc1)S(=O)(=O)c1ccc(NC(=O)c2nc(S(C)(=O)=O)ncc2Cl)cc1 | 56
CCC1CCCCN1S(=O)(=O)c1ccc(NC(=O)c2nc(S(C)(=O)=O)ncc2Cl)cc1 (configuration not stated) | 66.2
Cc1ccc(CS(=O)(=O)c2ncc(Cl)c(C(=O)Nc3ccc(OC(F)F)cc3)n2)cc1 | -1.41
CCS(=O)(=O)c1ncc(Cl)c(C(=O)Nc2ccc(S(=O)(=O)N3CCCC(C)C3)cc2)n1 (configuration not stated) | 58.5
CCc1ccc(NC(=O)c2nc(S(=O)(=O)Cc3ccccc3)ncc2Cl)cc1 | 0.81
Cc1ccc(F)cc1NC(=O)N1CCCN(C(=O)OC(C)(C)C)CC1 | -10.3
